For orientation: inhibition means the change of the read-out against control, counted positive when it falls.

The text below walks through data of PubChem BioAssay.

A number with no mark means an inactive call. For some of these results: Measured potencies and affinities stand elsewhere. Calls of active or inactive are those of the source. Unless noted, how the calls were made is not given here.

A short description of assay [1]: antimalarial activity against Dd2 strain (AID 2302;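 active means growth inhibition above 50% at the single 2 µM test dose, taken to imply half-maximal potency below 2 µM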;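 further: 0% = DMSO untreated growth and 100% = chloroquine plus artemisinin killed control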). The note with it: P. falciparum Dd2 in RBCs, LDH growth readout, 72 h; at 2 µM; hits give high values.
A short description of assay [2]: HepG2 cytotoxicity, primary screen, cytotoxicity control for P. falciparum antimalarial project, cell-based, ATP luminescence (AID 2303;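 active means inhibition above 50%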;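 further: 0% = DMSO wells and 100% = digitonin-killed cells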). The following applies: HepG2 viability, 24-48 h, at 10 µM, hits give high values.
In assay [3] the target is L-lactate dehydrogenase (Plasmodium falciparum (isolate CDC / Honduras)) (UniProt Q27743). Put plainly: PfLDH activity inhibition – cell lysate, 3D7 strain, counter-screen for P. falciparum growth inhibition project (AID 2304).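 Further: 0% = vehicle and 100% = reference inhibitor.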 The note with it: P. falciparum 3D7 crude extract, LDH APAD/NBT absorbance; at 2 µM; hits give high values.
Assay [4] is described as follows: inhibition of 3D7 malaria parasite growth – strain 3D7 (AID 2306).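 Further: 0% = DMSO wells and 100% = chloroquine plus artemisinin control wells.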 The following applies: P. falciparum 3D7 erythrocytic growth, LDH absorbance, 72 h; at 2 µM; hits give high values.
Assay [5] deals with Calcium-dependent protein kinase 1 (Plasmodium falciparum (isolate 3D7)) (UniProt P62344). Put plainly: PfCDPK1 kinase inhibitors, biochemical, TCAMS library (AID 1159585; cut-off not given, nearly all actives have IC50 up to about 0.98 µM;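 further: inhibitors leave more ATP so luminescence rises with inhibition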). The following applies: recombinant PfCDPK1, Kinase-Glo ATP depletion luminescence. Background: In Kinase-Glo more light means more ATP remaining.
Assay [6] concerns the target Plasmodium falciparum protein kinase 6 (PK6, PF3D7_1337100) (UniProt Q8IDW1). Put plainly: PfPK6 kinase inhibitors, biochemical, TCAMS library (AID 1159586). The note with it: recombinant PfPK6, Kinase-Glo ATP depletion luminescence.
For assay [7], the target named is Protein kinase 7 (PK7), Plasmodium falciparum 3D7 (PF3D7_0213400) (UniProt Q7YTF7). Description: inhibition of Plasmodium PK7 catalytic activity – biochemical, TCAMS antimalarial set, Kinase-Glo luminescence (AID 1159587). The following applies: recombinant PfPK7, Kinase-Glo ATP depletion luminescence.
Assay [8] concerns the target Calcium-dependent protein kinase 4 (Plasmodium falciparum (isolate 3D7)) (UniProt Q8IBS5). Description: PfCDPK4 kinase inhibitors, biochemical, TCAMS library (AID 1159588; cut-off not given, nearly all actives have IC50 up to about 0.91 µM). The following applies: recombinant PfCDPK4, Kinase-Glo ATP depletion luminescence.

Sequence of Calcium-dependent protein kinase 4 (Plasmodium falciparum (isolate 3D7)) (Q8IBS5 whole entry, looked up): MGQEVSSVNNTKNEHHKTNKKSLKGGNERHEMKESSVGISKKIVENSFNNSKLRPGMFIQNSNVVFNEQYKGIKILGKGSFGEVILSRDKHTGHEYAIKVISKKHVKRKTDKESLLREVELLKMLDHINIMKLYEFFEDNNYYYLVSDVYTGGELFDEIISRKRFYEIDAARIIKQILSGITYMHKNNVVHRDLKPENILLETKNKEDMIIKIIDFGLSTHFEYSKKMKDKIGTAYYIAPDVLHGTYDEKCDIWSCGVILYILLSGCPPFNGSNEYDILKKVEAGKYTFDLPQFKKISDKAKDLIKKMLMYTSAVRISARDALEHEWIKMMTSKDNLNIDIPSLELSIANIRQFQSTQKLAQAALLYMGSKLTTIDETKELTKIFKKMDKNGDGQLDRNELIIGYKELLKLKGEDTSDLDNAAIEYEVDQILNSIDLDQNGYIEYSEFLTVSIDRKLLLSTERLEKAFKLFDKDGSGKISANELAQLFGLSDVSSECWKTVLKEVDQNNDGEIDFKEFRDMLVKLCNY
Sequence of Plasmodium falciparum protein kinase 6 (PK6, PF3D7_1337100) (Q8IDW1 1-305): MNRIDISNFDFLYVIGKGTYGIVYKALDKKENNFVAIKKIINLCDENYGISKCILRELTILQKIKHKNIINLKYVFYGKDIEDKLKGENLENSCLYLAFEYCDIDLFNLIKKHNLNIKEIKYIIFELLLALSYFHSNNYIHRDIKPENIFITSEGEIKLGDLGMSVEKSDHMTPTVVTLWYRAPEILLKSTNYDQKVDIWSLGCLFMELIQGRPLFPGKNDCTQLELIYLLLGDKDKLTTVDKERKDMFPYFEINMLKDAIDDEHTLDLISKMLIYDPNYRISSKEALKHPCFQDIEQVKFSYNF
Sequence of Calcium-dependent protein kinase 1 (Plasmodium falciparum (isolate 3D7)) (P62344 whole entry, looked up): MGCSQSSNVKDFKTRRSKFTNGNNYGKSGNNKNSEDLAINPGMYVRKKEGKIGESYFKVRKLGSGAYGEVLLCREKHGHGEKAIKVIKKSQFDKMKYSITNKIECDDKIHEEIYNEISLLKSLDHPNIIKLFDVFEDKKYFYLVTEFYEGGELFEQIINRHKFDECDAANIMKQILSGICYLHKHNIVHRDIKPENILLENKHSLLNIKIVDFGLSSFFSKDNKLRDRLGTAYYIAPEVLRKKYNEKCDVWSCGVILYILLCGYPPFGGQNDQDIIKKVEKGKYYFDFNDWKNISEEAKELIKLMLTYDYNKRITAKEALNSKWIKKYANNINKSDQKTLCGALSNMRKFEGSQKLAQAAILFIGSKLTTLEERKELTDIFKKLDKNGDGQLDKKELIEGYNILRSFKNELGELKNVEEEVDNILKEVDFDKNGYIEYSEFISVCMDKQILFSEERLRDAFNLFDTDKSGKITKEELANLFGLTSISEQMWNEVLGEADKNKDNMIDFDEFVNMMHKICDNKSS
Sequence of Protein kinase 7 (PK7), Plasmodium falciparum 3D7 (PF3D7_0213400) (Q7YTF7 1-343): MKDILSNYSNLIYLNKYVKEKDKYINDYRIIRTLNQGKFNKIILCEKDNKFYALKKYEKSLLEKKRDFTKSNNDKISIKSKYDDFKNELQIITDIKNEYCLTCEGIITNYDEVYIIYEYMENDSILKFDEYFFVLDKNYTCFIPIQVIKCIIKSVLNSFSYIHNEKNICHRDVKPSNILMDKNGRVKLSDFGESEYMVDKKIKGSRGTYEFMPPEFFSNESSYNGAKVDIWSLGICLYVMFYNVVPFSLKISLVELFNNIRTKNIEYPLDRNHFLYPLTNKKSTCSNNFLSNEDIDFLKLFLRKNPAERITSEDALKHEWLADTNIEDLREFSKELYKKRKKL
Sequence of L-lactate dehydrogenase (Plasmodium falciparum (isolate CDC / Honduras)) (Q27743 whole entry, looked up): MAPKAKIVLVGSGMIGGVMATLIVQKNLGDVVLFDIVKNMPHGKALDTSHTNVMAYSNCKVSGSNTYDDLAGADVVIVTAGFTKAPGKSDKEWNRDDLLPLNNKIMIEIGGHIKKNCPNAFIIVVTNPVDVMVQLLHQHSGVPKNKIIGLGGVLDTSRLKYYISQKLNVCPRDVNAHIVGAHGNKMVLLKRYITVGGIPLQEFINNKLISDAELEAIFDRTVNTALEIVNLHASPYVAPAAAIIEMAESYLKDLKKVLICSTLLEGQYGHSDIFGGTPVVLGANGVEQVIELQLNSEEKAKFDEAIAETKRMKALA

`CN(C)C(CNC(=O)c1cc(-c2ccncc2)c(-c2ccc(NC(=O)Nc3cccc(Cl)c3)cc2)o1)c1ccccc1` (stereo not given): the results for the growth inhibition in assay [1] and in assay [4] were 100% (active) and 101% (active), respectively. Besides, the inhibition was 12% in assay [2] and -1% in assay [3]. Also, the result in assay [5], in assay [6], in assay [7] and in assay [8] was inactive.

Regarding `CN(CCN1CCC(c2c[nH]c3ccccc23)CC1)C(=O)OCCCCCNC(=O)/C=C/c1ccc(Cl)c(Cl)c1`, the growth inhibition in assay [1] is 44%; in assay [4], 95% (active). Further, the results for the inhibition in assay [2] and in assay [3] were 39% and -4%, respectively. The outcome in assay [5], in assay [6], in assay [7] and in assay [8] was inactive.

For the compound `O=C(/C=C/c1ccc(Cl)c(Cl)c1)NCCCCCN1CCC(NC(=O)c2ccc(F)c(F)c2)CC1`, the growth inhibition was 20% in assay [1] and 99% (active) in assay [4]. The results for the inhibition in assay [2] and in assay [3] were 36% and -3%, respectively. Moreover, the result in assay [5], in assay [6], in assay [7] and in assay [8] was inactive.

`CN1CCCc2ccc(NC(=O)c3ccc(-c4cc(C(F)(F)F)nn4C)s3)cc2C1`: the growth inhibition in assay [1] is 34%; in assay [4], 88% (active). Also, the inhibition in assay [2] was 16%; in assay [3] it was -1%. The result in assay [5], in assay [6], in assay [7] and in assay [8] was inactive.

Turning to `O=C(/C=C/c1ccc(Cl)cc1)NCCCCCN1CCN(C(=O)C=Cc2ccc(Cl)c(Cl)c2)CC1`, the growth inhibition in assay [1] was 0%; in assay [4], 92% (active). The inhibition in assay [2] is 30%; in assay [3], 5%. Also, the result in assay [5], in assay [6], in assay [7] and in assay [8] was inactive.

As for `COc1ccc2nccc([C@@H](O)CN3CCC(NC(=O)C(c4cc5ccccc5o4)N4CCN(C(c5ccccc5)c5ccccc5)CC4)CC3)c2c1` (stereo not given in full), the growth inhibition in assay [1] and in assay [4] was 100% (active) each time. Also, the inhibition in assay [2] is 18%; in assay [3], -4%. In addition, the outcome in assay [5], in assay [6], in assay [7] and in assay [8] was inactive.

`CCCCN(CCCC)C(=NCCCCCCN=C(/N=C(/N)Nc1ccc(Cl)cc1)N(CCCC)CCCC)/N=C(/N)Nc1ccc(Cl)cc1`: the growth inhibition in assay [1] is 72% (active); in assay [4], 81% (active). In addition, the values for the inhibition in assay [2] and in assay [3] were -1% and -5%, respectively. Further, the result in assay [5], in assay [6], in assay [7] and in assay [8] was inactive.

Consider `CC(C)(C)c1ccccc1SC1=C(O)CC2(CCNCC2)OC1=O`, for which the growth inhibition is -4% in assay [1] and 99% (active) in assay [4]. Moreover, the inhibition is 0% in assay [2] and 2% in assay [3]. Also, the outcome in assay [5], in assay [6], in assay [7] and in assay [8] was inactive.

For `CC(C)NCc1ccc(-c2ccc(-c3nc4ccc(C(F)(F)F)cc4[nH]3)cc2)cc1`, the growth inhibition in assay [1] is 98% (active); in assay [4], 100% (active). Also, the inhibition in assay [2] was 16%; in assay [3], 0%. Besides, the result in assay [5], in assay [6], in assay [7] and in assay [8] was inactive.

For `COc1cccc2cc(C(=O)N[C@@H](CC(C)C)C(=O)N[C@H](/C=N/NC(=O)N3CCN(C)CC3)CCc3ccccc3)oc12`, the results for the growth inhibition in assay [1] and in assay [4] were 73% (active) and 85% (active), respectively. Besides, the inhibition in assay [2] was 1%; in assay [3] it was 4%. Moreover, the result in assay [5], in assay [6], in assay [7] and in assay [8] was inactive.

On to `O=C(NCCc1cccc(F)c1)c1cc(Br)cc(N2CCN(c3ccncc3)CC2)c1`, for which the growth inhibition in assay [1] is 86% (active); in assay [4], 100% (active). In addition, the results for the inhibition in assay [2] and in assay [3] were 34% and 0%, respectively. Further, the outcome in assay [5], in assay [6], in assay [7] and in assay [8] was inactive.

For the compound `COc1cccc(CN2CCCN(Cc3cccc(NC(=O)c4ccc(Cl)c(Cl)c4)c3)CC2)c1`, the values for the growth inhibition in assay [1] and in assay [4] were 11% and 89% (active), respectively. In addition, the inhibition in assay [2] is 26%; in assay [3], 0%. Also, the outcome in assay [5], in assay [6], in assay [7] and in assay [8] was inactive.

Take `COc1ccc(CCNCCCCNCCc2ccc(OC)c3ccccc23)c2ccccc12`: the growth inhibition in assay [1] is 33%; in assay [4] it was 100% (active). Moreover, the inhibition in assay [2] was 100% (active); in assay [3], -1%. Also, the result in assay [5], in assay [6], in assay [7] and in assay [8] was inactive.

Regarding `CC(C)COc1ccc(Cl)cc1Cc1ccc(-c2nc3ccc(CCN4CCCC4)cc3[nH]2)o1`, the growth inhibition was 94% (active) in assay [1] and 100% (active) in assay [4]. Besides, the values for the inhibition in assay [2] and in assay [3] were 34% and 1%, respectively. Moreover, the outcome in assay [5], in assay [6], in assay [7] and in assay [8] was inactive.

Consider `COc1ccc(C(=O)NC2CCN(c3ccnc4cc(Cl)ccc34)C2)cc1` (stereo not given), for which the growth inhibition in assay [1] and in assay [4] was 100% (active) each time. In addition, the results for the inhibition in assay [2] and in assay [3] were 31% and 2%, respectively. For the same compound, the result in assay [5], in assay [6], in assay [7] and in assay [8] was inactive.

For the compound `CC(=O)NCCNc1cc(N2CCc3ncnc(Nc4ccc(OCc5c(F)cccc5F)c(Cl)c4)c3C2)ncn1`, the growth inhibition in assay [1] and in assay [4] was 100% (active) each time. The inhibition in assay [2] was 55% (active); in assay [3], 4%. Besides, the result in assay [5], in assay [6], in assay [7] and in assay [8] was inactive.

Regarding `CN(C)c1ccc(C=C2SC(=O)NC2=Nc2ccccc2)cc1`, the growth inhibition in assay [1] was 96% (active); in assay [4] it was 97% (active). Moreover, the values for the inhibition in assay [2] and in assay [3] were 42% and 6%, respectively. For the same compound, the result in assay [5], in assay [6], in assay [7] and in assay [8] was inactive.

`CCCCc1ccc(CCNCCCCCCNCCc2ccc(O)c(O)c2)cc1`: the growth inhibition was -1% in assay [1] and 100% (active) in assay [4]. The inhibition is 45% in assay [2] and 5% in assay [3]. In addition, the outcome in assay [5], in assay [6], in assay [7] and in assay [8] was inactive.

In the case of `O=C(NCCc1ccc(F)cc1)c1ccc(N2CCN(c3ccncc3)CC2)nc1`, the values for the growth inhibition in assay [1] and in assay [4] were 3% and 88% (active), respectively. Moreover, the inhibition is 1% in assay [2] and -4% in assay [3]. Further, the result in assay [5], in assay [6], in assay [7] and in assay [8] was inactive.

With `CC(C)(C)c1ccc(NC(=O)c2ccc(CN3CCCN(Cc4ccsc4)CC3)cc2)cc1`, the values for the growth inhibition in assay [1] and in assay [4] were -1% and 96% (active), respectively. The inhibition in assay [2] was 50% (active); in assay [3], -7%. The outcome in assay [5], in assay [6], in assay [7] and in assay [8] was inactive.
